Measurements taken from PubChem BioAssay (NCI).
About 83,000 compounds went through this panel and 20% of them were active in at least one assay; those are over-represented in the sample as a whole.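 A percent growth of 40 corresponds to 60% growth inhibition; 0 means no net growth; -100 means all cells died. Active threshold: below 10.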 A number with no mark means an inactive call. Calls of active or inactive are those of the source.

Columns and labels:
Test in all cases: NCI-60 one-dose screen, 48 h (100 = growth as untreated, 0 = no growth, -100 = all killed)
Settings in all cases: 10 µM unless noted
NCI-H23 lung = tested on: NCI-H23 lung
NCI-H226 lung = tested on: NCI-H226 lung
NCI-H322M lung = tested on: NCI-H322M lung
HOP-62 NSCLC = tested on: HOP-62 NSCLC
NCI-H460 lung = tested on: NCI-H460 lung
NCI-H522 lung = tested on: NCI-H522 lung
A549/ATCC NSCLC = tested on: A549/ATCC NSCLC
786-0 renal = tested on: 786-0 renal
COLO 205 colon = tested on: COLO 205 colon
DU-145 prostate = tested on: DU-145 prostate
K-562 leukemia = tested on: K-562 leukemia
MALME-3M melanoma = tested on: MALME-3M melanoma
MDA-MB-231 breast = tested on: MDA-MB-231 breast
RXF 393 renal = tested on: RXF 393 renal
SF-268 CNS = tested on: SF-268 CNS
SF-295 CNS = tested on: SF-295 CNS
SF-539 CNS = tested on: SF-539 CNS
UACC-257 melanoma = tested on: UACC-257 melanoma
M14 melanoma = tested on: M14 melanoma

SMILES | growth (NCI-H23 lung) | growth (NCI-H226 lung) | growth (NCI-H322M lung) [%] | growth (HOP-62 NSCLC) | growth (NCI-H460 lung) | growth (NCI-H522 lung) | growth (A549/ATCC NSCLC) | growth (786-0 renal) | growth (COLO 205 colon) | growth (DU-145 prostate) | growth (K-562 leukemia) | growth (MALME-3M melanoma) | growth (MDA-MB-231 breast) [%] | growth (RXF 393 renal) | growth (SF-268 CNS) | growth (SF-295 CNS) | growth (SF-539 CNS) | growth (UACC-257 melanoma) | growth (M14 melanoma)
O=C(O)CSc1ccc(NCc2oc(CO)cc(=O)c2O)cc1 | 99.9% | 94.8% | 110 | 105% | 110% | 89.3% | 103% | 96.6% | 106% | 110% | 89% | 99.6% | 97.2 | 110% | 107% | 106% | 92.2% | 105% | 74.6%
CCN(CC)c1ccc(/C=N/N=C(N)N)cc1 | 65.7% | 84.5% | 87.7 | 54.8% | 23.3% | 27.1% | 44.6% | 72.4% | 30.2% | 55.5% | 26.3% | 58.9% | 66 | 68% | 45.7% | 27.8% | 51.8% | 47.9% | 42.4%
COc1cc([N+](=O)[O-])cc(OC)c1OC | 107% | 112% | 109 | 110% | 109% | 83.8% | 110% | 104% | 127% | 115% | 101% | 97.8% | 112 | 124% | 110% | 110% | 114% | 114% | 108%
COc1ccc(-c2cc(C(=O)Nc3ccc(Br)cc3)nc3[nH]c(=O)sc23)cc1 | 23.6% | 63.4% | 46.8 | 72.7% | 28.8% | -9.13% (active) | 20.3% | 57.2% | 42.3% | 54.9% | 27% | 25% | 84.8 | 65.1% | 51.6% | 53.2% | 43.6% | 16.4% | 44.4%
CC1OC(n2c3ccccc3c3c4c(c5c6ccccc6[nH]c5c32)C(=O)N(CCN2CCOCC2)C4=O)CC(O)C1O (stereo unspecified) | 16.3% | 17% | 59.1 | -5.89% (active) | 3.35% (active) | 10.6% | 12.2% | 6.66% (active) | 20% | 18.1% | 18.4% | 49.1% | 74.5 | 33.4% | 29.8% | 6.46% (active) | 8.58% (active) | 31.8% | 6.29% (active)
COc1cc2c(=O)n(CCCN(C)C)c3c4cc[nH]c4ncc3c2cc1OC | 41.4% | 37.1% | 42.6 | 11.8% | 17.6% | 0.675% (active) | 44.1% | 33.7% | 13.2% | 30.8% | 54.3% | 62.4% | 50.8 | 23.1% | 28.3% | 29.2% | 73.3% | 87.9% | 40.5%
COc1cc(/C=C/c2cc(/C=C/c3ccc(O)c(OC)c3)n(C(=O)Nc3ccc(F)c(Cl)c3)n2)ccc1O | -12.9% (active) | -4.32% (active) | 12.6 | -7.78% (active) | 4.43% (active) | 10.9% | 5.9% (active) | -32.9% (active) | -59.4% (active) | -11.8% (active) | -3.9% (active) | -16.8% (active) | 12.2 | -57.6% (active) | 6.57% (active) | -55.3% (active) | -16.6% (active) | -15.9% (active) | -21.9% (active)
O=C(/C=C/c1ccc(F)cc1)N1CCN(C(=O)/C=C/c2ccc(C(F)(F)F)cc2)CC1 | 106% | 108% | 106 | 109% | 116% | 92% | 96.9% | 107% | 126% | 109% | 104% | 98.6% | 96.8 | 120% | 114% | 119% | 123% | 97.3% | 97.4%
CCN1C(=O)N(CC)C2C1NN=c1s/c(=C\c3ccc(Br)cc3)c(=O)n12 (stereo unspecified) | 29.2% | 50.7% | 45.5 | 23.8% | 7.34% (active) | -49.9% (active) | 19.7% | 23.6% | -34.6% (active) | 6.46% (active) | 4.55% (active) | 52.2% | 25.9 | 40.5% | 36.1% | 17.4% | -5.08% (active) | 23.5% | 7.42% (active)
